PubChem BioAssay (Tox21)
Results filed as inconclusive are left out. Active and inactive are the calls of the source. Calls come from the whole dose curve; as a rule, active = well fitted inhibition curve with a large enough effect in the repeat runs; inconclusive = weak or mixed curves; inactive = flat fitted curve, though single readings scatter.
% is set by controls: 0 for no effect and ±100 for the full control effect.

Each compound was assayed against Luciferin 4-monooxygenase (Photinus pyralis) (UniProt P08659) (assay: qHTS assay to identify small molecule inhibitors of firefly luciferase (AID 1224835; note: nearly all actives have a fitted effect of over 25% in size)). Settings: purified P. pyralis luciferase, luminescence inhibition; series mostly up to 115 µM; activity change, negative = inhibition: at the top concentration.
Sequence of Luciferin 4-monooxygenase (Photinus pyralis) (P08659 whole entry, looked up): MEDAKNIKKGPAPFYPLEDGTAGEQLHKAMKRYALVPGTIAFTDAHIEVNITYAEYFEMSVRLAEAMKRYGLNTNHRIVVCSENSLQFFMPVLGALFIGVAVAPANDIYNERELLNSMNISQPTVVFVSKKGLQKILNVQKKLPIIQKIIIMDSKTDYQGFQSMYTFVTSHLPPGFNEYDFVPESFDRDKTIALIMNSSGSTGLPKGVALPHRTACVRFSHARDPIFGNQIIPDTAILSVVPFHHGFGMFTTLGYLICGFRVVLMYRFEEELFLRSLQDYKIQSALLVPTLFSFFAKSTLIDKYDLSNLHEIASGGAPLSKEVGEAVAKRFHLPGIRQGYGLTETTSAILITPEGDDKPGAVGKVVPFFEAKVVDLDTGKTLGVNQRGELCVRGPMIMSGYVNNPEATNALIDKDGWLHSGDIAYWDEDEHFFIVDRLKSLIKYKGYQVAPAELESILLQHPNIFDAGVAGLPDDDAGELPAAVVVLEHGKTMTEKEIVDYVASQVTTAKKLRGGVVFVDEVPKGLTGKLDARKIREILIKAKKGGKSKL
Text: U.S. Tox21 Program National Center for Advancing Translational Sciences [NCATS] NIH Chemical Genomics Center [NCGC] U.S. Environmental Protection Agency [EPA] National Institutes of Environmental Health Sciences [NIEHS] National Toxicology Program [NTP] U.S. Food and Drug Administration [FDA] Tox21 Assay Overview: Firefly (Photinus pyralis) luciferase is one of the most commonly used transcriptional reporters. Firefly luciferase reporter-gene assays are generally considered one of the most sensitive assay types (Wood, 1995; Wood, 1998). However, it was initially observed, in 1991, by Thompson et al., that compounds that resemble the substrates of firefly luciferase (FLuc) can act as competitive inhibitors of the enzyme, and that these compounds, upon interaction with luciferase in the cell, can actually stabilize the protein and increase its half-life. Previous profiling work by other groups to determine the prevalence of compounds that affect FLuc enzymatic activity (PubChem AID 411) identified that ~3% of the MLSMR library (then at ~72K) inhibited FLuc. […] Thus the Tox21 10K library is profiled for activity against FLuc using a biochemical assay of purified FLuc and KM concentrations of FLuc substrates (D-luciferin and ATP).
These assay plates were then treated with 23nL of compound or DMSO using a Kalypsys pin tool, which allows for delivery of a 6-point interplate titration of each compound to the assay plate (quantitative HTS.) 1 uL of firefly luciferase mix (containing 50 mM Tris acetate, pH 7.6, 0.04 uM P. pyralis luciferase, 0.01% Tween, 0.05% BSA and dH2O) was then delivered by FRD to each well. Luciferase activity was then measured using a ViewLux CCD imager.
In the case of CCCCCC[C@@H](CCC)C(=O)O, the “activity change, negative = inhibition” value is reported as -5.37% [at 52.9 µM] (inactive).
For COC(=O)[C@H]1[C@H]2C[C@@H]3c4[nH]c5cc(OC)ccc5c4CCN3C[C@H]2C[C@@H](OC(=O)COc2ccc(OC)cc2)[C@@H]1OC, the “activity change, negative = inhibition” value was 0.0315% [at 52.9 µM] (inactive).
For Cc1ncc(CSSCc2cnc(C)c(O)c2CO)c(CO)c1O, the “activity change, negative = inhibition” value was -0.0025% [at 52.9 µM] (inactive).
NC(=O)c1ncn([C@@H]2O[C@H](CO)[C@@H](O)[C@H]2O)c1O was tested, and the “activity change, negative = inhibition” value was -2.16% [at 52.9 µM] (inactive).
With COc1ccc2cc(C=O)ccc2c1 the Potency was 34700 nM (active).
With Oc1ccc2c(c1)OC[C@@H](N1CCC(O)(c3ccc(F)cc3)CC1)[C@H]2O the Potency was 1550 nM (active).
CC1(C)SC(C)(C)SC(C)(C)S1 was tested, and the “activity change, negative = inhibition” value was 0.728% (inactive).
In the case of CC(C)(O)C(=O)c1ccc(OCCO)cc1, the “activity change, negative = inhibition” value is reported as 4.03% (inactive).
Cc1onc(-c2ccccc2)c1-c1ccc(S(N)(=O)=O)cc1 was tested, and the “activity change, negative = inhibition” value was -1.99% [at 52.9 µM] (inactive).
With N#CC1(O)CCCCC1 the “activity change, negative = inhibition” value was -2.36% (inactive).
For CSc1ccc(C=O)cc1, the “activity change, negative = inhibition” value was -1.49% (inactive).
COC[C@H](c1ccc(C(F)(F)F)cc1)N1CCN(C2(C)CCN(C(=O)c3c(C)ncnc3C)CC2)C[C@H]1C was tested, and the “activity change, negative = inhibition” value was -0.444% [at 52.9 µM] (inactive).
In the case of CCOC(=O)Nc1ccc2c(c1)N(C(=O)CCN1CCOCC1)c1ccccc1S2, the “activity change, negative = inhibition” value is reported as -5.62% [at 52.9 µM] (inactive).
For CSc1nc(NC2CC2)nc(NC(C)(C)C)n1, the “activity change, negative = inhibition” value was 1.37% (inactive).
With O=[N+]([O-])c1ccc(CCO)cc1 the “activity change, negative = inhibition” value was -12.8% (inactive).
With CCC(C)OC(=O)N1CCCCC1CCO (stereo not given) the “activity change, negative = inhibition” value was -0.171% (inactive).
For O=C(O)C(O)[C@H](O)[C@@H](O)[C@H](O)[C@H](O)CO (stereo not given in full), the “activity change, negative = inhibition” value was 0.531% (inactive).
For OCC(CO)(CO)COCC(CO)(CO)CO, the “activity change, negative = inhibition” value was -0.911% (inactive).
With CC1=CC(=O)CCC1 the “activity change, negative = inhibition” value was 5.35% (inactive).
For Nc1nc2c(ncn2CCC(CO)CO)c(=O)[nH]1, the “activity change, negative = inhibition” value was -1.41% [at 52.9 µM] (inactive).
With CC(=O)CCc1ccc(O)cc1 the “activity change, negative = inhibition” value was -1.65% (inactive).
CC/C=C\CCCCO was tested, and the “activity change, negative = inhibition” value was -0.709% (inactive).
In the case of CCOC(=O)[C@H](CCc1ccccc1)N[C@@H](C)C(=O)N1CCC[C@H]1C(=O)O, the “activity change, negative = inhibition” value is reported as 1.44% [at 52.9 µM] (inactive).
CNc1ncnc2nc[nH]c12 was tested, and the “activity change, negative = inhibition” value was -6.89% (inactive).
In the case of CC(C)CCCC(C)NCCC(C)C (stereo not given), the “activity change, negative = inhibition” value is reported as -0.648% [at 52.9 µM] (inactive).
CCCCCCCCCCCCCCC was tested, and the “activity change, negative = inhibition” value was -4.51% (inactive).
For c1ccc2cnncc2c1, the “activity change, negative = inhibition” value was -6.08% (inactive).
For C1=C\CC/C=C\CC/C=C\CC/1, the “activity change, negative = inhibition” value was 1.35% (inactive).
In the case of Cc1ccc(Nc2ccc(O)c3c2C(=O)c2ccccc2C3=O)cc1, the “activity change, negative = inhibition” value is reported as -6.77% (inactive).
With CC(C)(C)N(CCO)CCO the “activity change, negative = inhibition” value was 2.1% (inactive).
In the case of CC(C)c1cccc(C(C)C)c1N, the “activity change, negative = inhibition” value is reported as -0.375% (inactive).
In the case of COc1ccc(COC=O)cc1, the “activity change, negative = inhibition” value is reported as 0.618% (inactive).
For CCN1CCCC1CNC(=O)c1cc(S(N)(=O)=O)ccc1OC (stereo not given), the “activity change, negative = inhibition” value was -1.2% (inactive).
With C1COCCO1 the “activity change, negative = inhibition” value was -0.496% (inactive).
For Oc1cc(O)c2c(c1)O[C@H](c1ccc(O)c(O)c1)[C@H](O)C2, the “activity change, negative = inhibition” value was -0.177% [at 52.9 µM] (inactive).
In the case of CCCCCCCCN(C)CCCCCCCC, the “activity change, negative = inhibition” value is reported as -0.959% (inactive).
For COc1ccc(N=[N+]([O-])c2ccc(OC)cc2)cc1, the Potency was 222 nM (active).
For CCCCCCCCCCCCCCCCCC(=O)OCCCCCCCCCCCCCC(C)C, the “activity change, negative = inhibition” value was 8.38% (inactive).
O=C(O)/C=C/c1ccc(/C=C/C(=O)O)cc1 was tested, and the “activity change, negative = inhibition” value was -0.897% [at 52.9 µM] (inactive).
With COc1cc(C)cc(O)c1 the “activity change, negative = inhibition” value was 1.3% (inactive).
